The whole screen tested about 360,000 compounds, of which about 2,100 (0.58%) were called active.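 The calls were made as follows: active = inhibition above a per-plate cutoff, the mean of that plate's test compounds plus 3 SD (cut at about 27% in these data); inactive = the rest.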 Many of the other results were omitted from the sample, so actives are more common in it than they were.
Biological target: Muscarinic acetylcholine receptor M5 (Homo sapiens) (UniProt P08912)
Assay: human M5 muscarinic receptor antagonists, primary screen, CHO cells, Fluo-8 calcium fluorescence (AID 624040);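 also: 0% = acetylcholine EC80 with DMSO and 100% = DMSO without agonist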
Conditions: CHO-hM5 cells, ACh EC80, at 3 µM, hits give high values

Chain of Muscarinic acetylcholine receptor M5 (Homo sapiens) (P08912 whole entry, looked up): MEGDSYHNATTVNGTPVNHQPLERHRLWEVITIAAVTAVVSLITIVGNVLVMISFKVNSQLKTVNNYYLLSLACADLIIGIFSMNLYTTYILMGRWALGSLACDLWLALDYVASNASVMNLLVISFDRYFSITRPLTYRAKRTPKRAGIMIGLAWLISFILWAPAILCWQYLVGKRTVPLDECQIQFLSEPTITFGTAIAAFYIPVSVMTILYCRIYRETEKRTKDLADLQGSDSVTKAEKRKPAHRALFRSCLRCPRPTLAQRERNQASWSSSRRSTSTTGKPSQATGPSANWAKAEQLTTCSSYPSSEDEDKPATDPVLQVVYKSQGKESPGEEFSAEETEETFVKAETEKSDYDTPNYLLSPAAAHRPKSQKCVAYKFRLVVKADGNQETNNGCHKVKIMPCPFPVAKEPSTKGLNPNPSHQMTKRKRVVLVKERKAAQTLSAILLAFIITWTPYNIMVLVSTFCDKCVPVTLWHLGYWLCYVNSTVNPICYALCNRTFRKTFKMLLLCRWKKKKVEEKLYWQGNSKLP

inhibition, inactive:
CC1(C)C2CC=C(/C=N/NC(=O)C3CC3)C1C2 (configuration not stated) -4.33%
COc1cc(C(=O)N2CCN(S(=O)(=O)c3ccc(C(C)C)cc3)CC2)ccc1OCC(=O)N1CCOCC1 -6.27%
C=C(C)c1cccc(C(C)(C)NC(=O)N2CCN(c3ncccn3)CC2)c1 4.22%
C=C(C)c1cccc(C(C)(C)NC(=O)NC2CCCC2)c1 -4.91%
CC(=O)N1CC(=O)N(CC(=O)Nc2ccc(Br)cc2)C1=S 15.7%
Cc1ccc(S(=O)(=O)N(C)CC(=O)NCC(c2ccc(F)cc2)N2CCOCC2)cc1 (configuration not stated) 4.43%
Cc1ccc(NC(=S)N2CCN(c3ncccn3)CC2)cc1C 0.78%
O=C(c1c(F)cccc1F)N1CCN(S(=O)(=O)c2ccc3c(c2)OCCO3)CC1 15.2%
O=C(c1ccc(Cl)nc1)N1CCN(S(=O)(=O)c2ccc3c(c2)OCCO3)CC1 8.5%
Nc1nonc1-n1nnc(C(=O)N/N=C/c2ccc(Cl)cc2)c1-c1ccc2c(c1)OCO2 4.23%
Cc1ccccc1C(OCC(O)CN1CCCCC1CCO)c1ccccc1 (configuration not stated) 1.17%
CN(C)CCOC1c2ccccc2-c2ccccc21 9.21%
Cc1ccc(S(=O)(=O)N2CCN(C(=O)CCC(=O)NC3CCCc4ccccc43)CC2)cc1 (configuration not stated) 1.42%
CCOc1ccc(C(=O)N(Cc2ccc(N(C)C)cc2)C2CCS(=O)(=O)C2)cc1 (configuration not stated) -0.33%
C=CCNC(=O)c1ccccc1SCc1c(C)noc1C -3.18%
Cc1noc(C)c1CSCC(=O)Nc1nc2ccc(Oc3ccccc3)cc2s1 -2.14%
CC(C)(C)c1cnnn1-c1ccc([N+](=O)[O-])cc1 -0.77%
CC1(C)C=C2[C@H]3CC[C@@H]4[C@@]5(C)CCC(=O)C(C)(C)[C@@H]5CC[C@@]4(C)[C@]3(C)CC[C@@]2(C(=O)O)CC1 0.2%
COc1cc2c(cc1OC)C(C(=O)Nc1cc(C)c(OC)c(C)c1)CC(=O)N2 (configuration not stated) -6.29%
CC(=O)Nc1ccc(N2C(=O)CCC2=O)cc1C 0.14%
O=C(CN1CCCCCC1)Nc1ccc(Cl)cc1F 7.56%
O=C(CN1C(=O)/C(=C\c2ccc(C(F)(F)F)cc2)Sc2ccccc21)NCc1ccco1 18.4%
O=C(CSc1nc2ccccc2o1)N1c2ccccc2Sc2ccc(Cl)cc21 -5.39%
CCC(=O)Nc1cc(C(F)(F)F)ccc1N1CCCC1 4.4%
COc1cc(OC)cc(-c2c(C#Cc3ccsc3)c3cc(-c4ccc(OC)cc4F)ccc3n2C)c1 8.22%
C#Cc1ccc([C@@H]2C=C(C(=O)O)O[C@H](OCCCCO)C2)cc1 13.8%
CC(C)(C)S(=O)(=O)N1Cc2cc(CO)cc(CCO)c2[C@H]1CCO -3.33%
O=C(CNCCO)NC12CC3CC(CC(C3)C1)C2 -2.76%
Cc1ccc(C(C(=O)NCc2ccco2)N(CC2CCCO2)C(=O)Cn2nnc3ccccc32)cc1 (configuration not stated) -3.06%
Cc1ccc(C(c2nnnn2CS(=O)(=O)c2ccc(C)cc2)N2CCC(C(N)=O)CC2)cc1 (configuration not stated) -9.51%
CC(=O)CC(CC(=O)NC1CCCCC1)c1ccccc1 (configuration not stated) 8.42%
Cc1ccc(CNC(=O)CCNS(=O)(=O)c2ccc(Br)s2)cc1 -7.85%
COc1cccc(CNc2nc3cc(-c4csc5ccccc45)sc3c(=O)n2C)c1 2.12%
O=C(C1CC1)N1N=C2CCCCC2C1(O)C(F)(F)F (configuration not stated) 13.2%
CCOc1ccc(Br)cc1S(=O)(=O)N1CCC(C(=O)O)CC1 10.7%
FC(F)Oc1ccccc1NC(=S)Nc1cccc(Cl)c1Cl -7.36%
O=C(c1ccccc1)C(O)(CN1CCCCC1)c1ccccc1 (configuration not stated) 8.34%
S=C(Nc1ccc(Br)cc1)NC1CCN(Cc2ccccc2)CC1 -2.81%
CCc1ccc(CNC(=O)C2CCN(c3nnc(C)c4c(C)n(-c5ccc(C)cc5)nc34)CC2)cc1 0.33%
CC(=O)OCCC(C)C 6.5%
Cc1ccc(S(=O)(=O)N2CCOCC2)cc1C(=O)OC1CCCCC1=O (configuration not stated) 5.95%
O=C(NCC1(N2CCCCC2)CCCCC1)c1ccc(NS(=O)(=O)c2ccc(F)cc2)cc1 6.39%
O=C(CSc1nn(-c2ccc(F)cc2)c(=S)s1)NC1CCS(=O)(=O)C1 (configuration not stated) 2.55%
CCOc1ccc(C(=O)Nc2ccc(S(=O)(=O)Nc3cc(C)on3)cc2)cc1 7.9%
CCOCCn1[nH]c2ccccc2c1=O 3.03%

inhibition, active:
C=C(C)c1cccc(C(C)(C)NC(=O)NCCN(CC)CC)c1 52.3%
O=C(c1c(F)cccc1Cl)N1CCN(S(=O)(=O)c2ccc3c(c2)OCCCO3)CC1 32.7%
Cc1ccccc1C(OCCN(C)C)C1CCCCC1 (configuration not stated) 98.7%
Cc1noc(C)c1CSc1nnc2ccc3ccccc3n12 31.2%
O=C(CN1CCCCC1)N1c2ccccc2Sc2ccc(C(F)(F)F)cc21 98.8%
O=C(CN1CCCCCC1)N1c2ccccc2Sc2ccc(C(F)(F)F)cc21 98.4%
N#C/C(=C/c1ccc(N2CCCCC2)o1)C(=O)NCCc1c[nH]c2ccccc12 31.6%
Cc1onc(-c2ccccc2)c1-c1nnc(COC(=O)c2ccc(N(C)C)cc2)o1 66.8%
Cc1ccc(NC(=O)OCCNC(=O)c2ccncc2)cc1 50%
CCN1CCN(c2ccc([N+](=O)[O-])cc2C(=O)c2ccc(Cl)cc2)CC1 78.8%
COc1cccc(CNc2nc(NCc3cccs3)nc3ccsc23)c1 44.2%
Cc1cc(-c2ccc(S(=O)(=O)N3CCN(c4cccc(C(F)(F)F)c4)CC3)s2)on1 53.9%
